Screens: PubChem BioAssay, National Center for Advancing Translational Sciences (NCATS)
SW480 rerep: A quantitative high throughput screen for small molecules that induce DNA re-replication in SW480 colon adenocarcinoma cells; Potency, µM (top dose mostly 46.1 µM), for the others: at the top dose re-replication activation, most hits filed as activators; SW480 DNA re-replication, Hoechst DNA content imaging, 48 h; AID 624297, 2012; 340,000 tested, 1.8% active; further: % of control where 0% means no effect; nearly all actives have a fitted effect of over 55% in size
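Image-based read-out: total Hoechst fluorescence of nuclei (405 nm excitation, 500-530 nm emission), with hits raising the fraction of high-intensity nuclei. SW480 colon cells incubated 48 hr with compounds at 37 C.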
HT1080NT lethal: qHTS for induction of synthetic lethality in tumor cells producing 2HG: qHTS for the HT-1080-NT fibrosarcoma cell line; HT-1080-NT fibrosarcoma viability, CellTiter-Glo ATP luminescence, 48 h; Potency, µM (series often up to 46.1 µM), for the others: at the top dose activity, negative = less viability, usual class: cytotoxic; 360,000 tested, 1.6% active; AID 686970, 2013;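 further: NT is the 2HG producing partner of a matched IDH1 knockdown line; 0% = DMSO-treated cells and -100% = media-only wells without cells; nearly all actives have a fitted effect of over 55% in size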
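HT-1080-NT fibrosarcoma cells (2HG-overproducing), 750 cells/well in RPMI with 5% FBS, dosed after 2 h and incubated 48 h at 37C. CellTiter-Glo luminescence normalized to DMSO and no-cell wells; concentration-response curves fitted and classed.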
HT1080 IDH1KD tx: qHTS for induction of synthetic lethality in tumor cells producing 2HG: qHTS for the HT-1080-IDH1KD cell line; HT-1080 IDH1 knockdown viability, ATP luminescence, 48 h; Potency, µM (doses to about 46.1 µM), without a hit: top-dose activity, negative = toxicity, actives largely listed as cytotoxic; 360,000 tested, 2% active; AID 686971, 2013;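 further: 0% = DMSO wells and -100% = cell-free medium wells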
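Knockdown cells (IDH1KD HT-1080) received compounds 2 h after plating at 750 cells/well and were kept 48 h at 37 °C in 5% FBS RPMI. A CellTiter-Glo luminescence read gave % activity for curve fitting.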
KB-3-1 cytotox: qHTS assay for MDR1-selective chemotherapeutics: Primary screen using the parental adenocarcinoma cell KB-3-1 | KB-3-1 viability, CellTiter-Glo ATP luminescence, 72 h | Potency, µM (series often up to 46.1 µM), usual class: cytotoxic | 400,000 tested, 1.4% active; further: on the % scale 0 is the no-effect control and ±100 the full control effect; nearly all actives have a fitted effect of over 60% in size
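Screening of KB-3-1 cells (DMEM, 10% FBS, phenol-red free) ran from lowest to highest compound concentration; after 72 h at 37 °C viability was read luminescently and curves fitted.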
MCF10A rereplic: A quantitative high throughput screen for small molecules that induce DNA re-replication in MCF 10a normal breast cells. Potency, µM (doses to about 46.1 µM), without a hit: top-dose activity, positive = re-replication, actives largely listed as activators. 350,000 tested, 2.9% active. MCF 10A DNA re-replication, Hoechst nuclear intensity, 48 h. AID 624296, 2012; further: % of control where 0% means no effect; nearly all actives have a fitted effect of over 50% in size
KB-V1 MDR tox: qHTS assay for MDR1-selective chemotherapeutics: Primary screen using the drug-selected MDR subline cells KB-V1; KB-V1 MDR cells viability, CellTiter-Glo, 72 h; Potency, µM (doses to about 46.1 µM), most hits filed as cytotoxic; 400,000 tested, 3.4% active; further: on the % scale 0 is the no-effect control and ±100 the full control effect; nearly all actives have a fitted effect of over 60% in size
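KB-V1 MDR subline cells in DMEM (phenol-red free, 10% FBS) exposed to compounds in qHTS concentration series for 72 h at 37 degrees C. Viability read by CellTiter-Glo luminescence; concentration-effect curves fitted after normalization and correction.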
* hit, by the source's call; i = inactive; ? = inconclusive; nt = no result shown; [ ] = remark or other dose. Most compounds without a hit are left out; they make up all but 8% or so of the library. The call rests on the fitted dose curve; in most records, active means well fitted curve in the direction sought with a large enough effect; inconclusive means small, poorly fitted or top-dose-only effect, or another doubt; inactive means no such curve, though single readings can be large; an effect the other way counts as inactive or inconclusive. Potency means the concentration at half of the fitted maximal effect.

SMILES	SW480 rerep	HT1080NT lethal	HT1080 IDH1KD tx	KB-3-1 cytotox	MCF10A rereplic	KB-V1 MDR tox
CCc1ccc(CNC(=O)CCCN2C(=O)CCn3nc(-c4cccn4C)cc32)cc1	nt	nt	nt	i	nt	i
CCC(c1nnnn1-c1c(C)cccc1C)N1CCN(C/C=C/c2ccccc2)CC1 (configuration not stated)	nt	18µM*	?	?	nt	?
COc1ccc2sc(-c3ccc(S(C)(=O)=O)cc3)c(C#CCO)c2c1	1%	?	-27%	i	?	?
COc1ccc(NC(=O)c2cc(-c3ccncc3)nc3ccc(Br)cc23)cc1OC	?	1%	3%	?	?	i
CC(C)NC(=O)c1ccc(C2SCC(=O)N2Cc2ccccc2)cc1 (configuration not stated)	11%	0%	7%	i	7.3µM*	i
COc1cc(/C=N/NC(=O)c2nc(-c3ccccc3)n(-c3ccccc3)n2)ccc1O	-12%	-4%	7%	i	-2%	i
O=C(Nc1ccc2c(c1)OCO2)C1Cc2c(-c3ccc4c(c3)OCO4)ccnc2O1 (configuration not stated)	nt	?	4.1µM*	?	nt	8.2µM*
Cc1cc(NC(=O)c2noc3c2CCCCC3)nn1Cc1ccc(Cl)cc1	-4%	2%[9.24 µM]	-7%	i	-2%	i
COc1cccc(OCCNc2cc(N3CCCCC3)ccc2[N+](=O)[O-])c1	10%	-5%	-8%	i	12%	?
C[C@H](NC(=O)COc1ccc(Cl)cc1)C(=O)N1CCC2(CC1)NCCc1[nH]cnc12	2%	6%	20%	i	?	?
c1ccc(-c2nc(N3CCN(c4ccccc4)CC3)nc(-n3ccnc3)n2)cc1	?	11µM*	?	?	7.3µM*	23µM*
Cc1ccc(NCC(=O)N/N=C\C(Br)=C\c2ccccc2)cc1	7%	?	16µM*	i	8%	i
CCCCCn1c(=O)[nH]c2cc(C(=O)NCCCN(C)Cc3ccccc3)ccc2c1=O	?	0%	6%	?	28%	21µM*
COc1cc(C(=O)Nc2ccc3c(c2)C(=O)c2ccccc2C3=O)cc(OC)c1OC	-4%	7%	27%	i	-3%	i
COc1ccccc1/C=N/NC(=O)CSc1cc(C)nc2ccccc12	?	?	?	?	13µM*	i
O=C(O)Cc1ccc(NC2(c3ccccc3)C(=O)c3ccccc3C2=O)cc1	nt	nt	nt	i	nt	?
COc1cc(C(=O)Nc2ccc(N3CCOCC3)cc2)ccc1OCc1c(C)noc1C	2%	-17%	-1%	?	-3%	?
CCCc1cc(=O)[nH]c(SCc2nc(-c3ccccc3)no2)n1	nt	nt	nt	i	nt	i
Cc1ccc(NC(=O)COC(=O)c2ccc([N+](=O)[O-])s2)c(C)c1	0%	8%	14%	i	8%	i
COCCNC(=O)Nc1ccc2c(c1)N(C)C(=O)c1ccccc1S2	1%	-5%	0%	i	12%	i
CCOc1cc(CNC(=O)c2ccc3c(c2)N(C)C(=O)C2CCCCN32)cc(OCC)c1OCC (configuration not stated)	nt	nt	nt	i	nt	i
COc1c(C)cc(C(=O)C2CCCN(Cc3cnc(N4CCOCC4)s3)C2)cc1C (configuration not stated)	3%	-2%	2%	i	-1%	i
COc1ccc(CNS(=O)(=O)c2ccc(-c3ccc(=O)[nH]n3)s2)cc1OC	-1%	0%	-2%	i	?	i
COc1ccc(CC(=O)NCc2n[nH]c(=S)n2-c2cccc(Cl)c2)cc1	8%	8%	-1%	i	2%	?
O=[N+]([O-])c1ccc(N2CCN(c3ccccc3F)CC2)c(S(=O)(=O)N2CCOCC2)c1	-6%	-7%	0%	i	-2%	7.3µM*
SMILES	SW480 rerep	HT1080NT lethal	HT1080 IDH1KD tx	KB-3-1 cytotox	MCF10A rereplic	KB-V1 MDR tox
Cc1ccc(-c2c[n+](CC(=O)c3ccc(Br)cc3)c3n2CCCCC3)cc1	0%	21µM*	?	?	-2%	i
CCc1ccc(NC(=O)Cn2c(=O)n(CCCC(=O)NCCc3ccc(OC)c(OC)c3)c(=O)c3ccccc32)cc1	nt	nt	nt	i	nt	i
Cn1nccc1C(=O)NC1CCCc2c1cnn2-c1ccc(C(C)(C)C)cc1 (configuration not stated)	?	1.3µM*	1.3µM*	?	18µM*	?
O=C(CSc1nc2ccccc2c(=O)n1Cc1ccco1)N1CCCCCC1	18%	-21%	?	?	?	18µM*
COc1cc(NC(=O)c2cc(-c3cccnc3)nc3ccc(Br)cc23)cc(OC)c1	-3%	3%	2%	?	16µM*	i
CC(=O)N(C1=C(N2CCOCC2)C(=O)c2ccccc2C1=O)c1ccc(C(=O)O)cc1	4.1µM*	-12%	-4%	i	?	i
CC(C)c1ccc(O)c(NC(=S)NC(=O)c2cccnc2)c1	1%	?	?	i	?	?
O=C(C[n+]1ccccc1Br)c1ccc(O)c(O)c1	nt	nt	nt	?	nt	i
O=C1CSC2(C(=O)N(Cc3ccccc3F)c3ccccc32)N1c1cccc(C(F)(F)F)c1 (configuration not stated)	nt	nt	nt	18µM*	nt	8.2µM*
CNC(=S)N/N=C/c1ccccc1Cl	-12%	3%	6%	i	-2%	i
COc1ccc2ccc3c(c2c1)N=CC1(O3)N(C)c2ccccc2C1(C)C (configuration not stated)	-4%	7.9µM*	6.3µM*	i	?	?
CCOc1nc(SCCOc2ccc(Cl)cc2Cl)nc(N(C)C)n1	-2%	26%	5%	i	110%	21µM*
C[C@H](CO)N1C[C@H](C)[C@@H](CN(C)C(=O)Nc2ccc(C(F)(F)F)cc2)Oc2c(NC(=O)Nc3ccc(C(F)(F)F)cc3)cccc2C1=O	-4%	?	?	16µM*	?	?
Cc1cccc(N2CCN(C(=O)Cn3c(C)c4cnn(-c5ccccc5)c(=O)c4c3C)CC2)c1C	nt	nt	nt	?	nt	i
O=C1C=C(c2cccc(OCc3ccccc3)c2)C[C@@H](c2ccc3c(c2)OCO3)C1	-20%	0%	-16%	i	6%	i
